# HCV inhibitor – inhibitors of hepatitis C virus infection; AID 651820; Potency, µM (series often up to 41.8 µM), without a hit: at the top dose activity change, negative = inhibition, actives largely listed as inhibitors; Huh7.5.1 HCVcc-Cre infection, luciferase reporter, 44 h; 3.4% of 340,000 active; note: potency is the fitted concentration of half-maximal effect; % is set by controls: 0 for no effect and ±100 for the full control effect
#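 Whole-lifecycle infectious HCVcc-Cre system; cells 1,000/well, compound then virus (~0.5 moi) added 4 h after plating, 44 h culture. Luciferase read 15 sec following 15 min substrate incubation, room temp.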
# SARS PLP yeast – blocks SARS-CoV papain-like protease in a yeast assay | S. cerevisiae expressing SARS-CoV PLpro, growth rescue | Potency, µM (titrated, usually from 32.9 µM), without a hit: top-dose activity, positive = growth rescue, usual class: activators | 0.19% of 330,000 active; calls by dose curve; note: potency is the fitted concentration of half-maximal effect; 0% is about no effect; nearly all actives have a fitted effect of over 55% in size
# Sm TGR inh – inhibitors of Schistosoma mansoni thioredoxin glutathione reductase; Q962Y6; purified TGR, DTNB reduction, TNB absorbance 405 nm; Potency, µM (highest dose often 114 µM), without a hit: at the top dose activity change, negative = inhibition, most hits filed as inhibitors; 3% of 360,000 active; AID 485364; note: potency is the fitted concentration of half-maximal effect; % is set by controls: 0 for no effect and ±100 for the full control effect; nearly all actives have a fitted effect of over 60% in size
#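 Kinetic colorimetric format: TGR-catalysed, NADPH-driven DTNB reduction monitored via TNB absorbance. Enzyme dispensed at 20 nM; compound exposure 15 min at room temperature before reaction start.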
# Pf growth 96h – P. falciparum growth inhibition at 96 hours; P. falciparum luciferase reporter growth, 96 h; Potency, µM (doses to about 28.7 µM), inactives show top-dose activity change, negative = inhibition, hits mostly inhibitors; 6.9% of 320,000 active; AID 504834; note: potency is the fitted concentration of half-maximal effect; % is set by controls: 0 for no effect and ±100 for the full control effect
#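 Plates of compound plus infected erythrocytes (2% hematocrit, 0.05% parasitemia final) incubate 96 hours, 37 C, 5% CO2. Detection reagent added; reduced luminescence from the parasites' luciferase reporter flags inhibition.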
# Pf growth 48h – P. falciparum growth inhibition at 48 hours (one generation); P. falciparum luciferase growth in erythrocytes, 48 h; Potency, µM (highest dose often 28.7 µM), inactives show at the highest dose activity change, negative = inhibition, usual class: inhibitors; 5.9% of 310,000 active; note: potency is the fitted concentration of half-maximal effect; % is set by controls: 0 for no effect and ±100 for the full control effect
#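 In quantitative HTS format, infected erythrocytes bearing luciferase-reporter parasites were treated for a single generation at 37 C. Luminescence after adding detection reagent served as the growth measure.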
# HCMV inh – blocks human cytomegalovirus replication; HFF cells, HCMV-luciferase reporter, 72 h; active compounds read low; activity change, negative = inhibition, % at 57.5 µM; AID 1259415; 4.5% of 410,000 active; in the data active = activity change below about -60%; inconclusive = no clear call, values can overlap the other calls; inactive = above about -39%; note: % is set by controls: 0 for no effect and ±100 for the full control effect
#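 HFF cells seeded 16 h at 37C, treated with compounds, infected with luciferase-reporter HCMV at MOI 1 PFU/cell; luciferase read at 72 h post infection, normalized to buffer-only and Salinomycin controls.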
# Numbers without * were called inactive; ? = inconclusive; . = no result given; [ ] = another dose, or the depositor's remark. Shown are actives, neighbours in structure and some others; about 15% of the full set was active somewhere. Unless noted, calls come from the whole dose curve; as a rule, active = well fitted curve in the direction sought with a large enough effect; inconclusive = small, poorly fitted or top-dose-only effect, or another doubt; inactive = no such curve, though single readings can be large; an effect the other way counts as inactive or inconclusive.
SMILES,HCV inhibitor,SARS PLP yeast,Sm TGR inh,Pf growth 96h,Pf growth 48h,HCMV inh
Cn1nnc2cc(NC(=O)Nc3ccccc3F)ccc21,.,.,.,.,.,40
COc1ccc(N/N=C(/Oc2ccc([N+](=O)[O-])cc2)C(C)=O)cc1,5%,5%,-2%,12µM*,?,23
CCc1ccc(OCC(=O)Nc2ccc3oc(=O)ccc3c2)cc1,3%,-2%,0%,17%,18%,-17
COc1ccc(-c2nc(C(=O)NCCCN3CCOCC3)cc3c2[nH]c2ccccc23)cc1OC,13µM*,1%,-4%,5.2µM*,?,3
CC(C)N(C(=O)COC(=O)[C@H](C)NC(N)=O)c1ccccc1,1%,-1%,12%,5%,-7%,?
CCN(CC)CCCNC(=O)c1cc(-c2ccc(Cl)c(Cl)c2)on1,1.4µM*,-5%,-1%,-21%,10µM*,66
Cc1noc(C)c1CSc1nc2sc(C)c(C)c2c(=O)n1C1CCCC1,?,-3%,5%,.,4.1µM*,16
CC(=O)c1ccc(NC(=O)Nc2ccc([N+](=O)[O-])cc2)cc1,8%,-5%,8%,?,-9%,2
O=C(c1cnc2n(c1=O)CCS2)N(c1ccccc1)C1CCCCC1,18%,6%,-12%,6.6µM*,?,15
O=C(O)CCCN1C(=O)/C(=C\C(Cl)=C\c2ccccc2)SC1=S,?,-2%,-13%,?,9.3µM*,-99*
O=C(O)c1ccc(NC(=S)NC(NC(=O)c2ccco2)C(Cl)(Cl)Cl)cc1 (centres undefined),-12%,-1%,-7%,-20%,.,30
CN(C)C(=O)Nc1ccccc1,17%,0%,25%,-26%,20%,22
COc1ccc(CCC(=O)OCC(=O)Nc2c(C)n(C)n(-c3ccccc3)c2=O)cc1,0%,5%,0%,11%,-3%,18
COc1ccc(S(=O)(=O)N(C)C)cc1NC(=O)c1ccc(OCC2CCCO2)cc1 (centres undefined),.,.,.,.,.,-5
O=C(O)CCc1ccc(-c2cccs2)n1CCc1ccccc1,35%,0%,10µM*,?,?,-33
CCN(CC)C(=O)[C@H]1C[C@H](CC(=O)NCCN2CCOCC2)C(=O)N2CCc3c([nH]c4cc(CCC(=O)N(C)C)ccc34)[C@]12C,7%,2%,.,.,.,-3
COc1ccc(OC)c(-c2nn(-c3ccccc3)cc2C(=O)NC2(C)CCS(=O)(=O)C2)c1 (centres undefined),.,.,.,.,.,6
COc1cc(/C=C2\C(=O)ON=C2c2ccccc2)cc(Br)c1O,-19%,-2%,1.6µM*,-72%,-11%[0.00184 µM],16
CC(=O)N1CCc2cc(S(=O)(=O)CCC(=O)NCc3ccc(C)o3)ccc21,14%,-3%,11µM*,10%,16%,6
CCOC(=O)N1CCC(NC(=O)c2cc(S(=O)(=O)N3CCCC3)cn2C)CC1,2%,1%,-30%,0.41µM*,7.4µM*,-8
CCOC(=O)c1ccc(NC(=O)CSc2nc(C)cc(=O)[nH]2)cc1,13%,-5%,-20%,52%,2%,.
COc1ccc(CC(=O)Nc2nc(C)cs2)cc1S(=O)(=O)N1CCOCC1,4%,2%,-1%,23%,?,2
Cc1ccc(-c2nc(CS(=O)CC(=O)NCCN3CCOCC3)c(C)o2)cc1 (centres undefined),-1%,13%,-20%,56%,.,39
CC1(C)Cc2cccc(Oc3cc(NN4CCCCC4)c([N+](=O)[O-])cc3[N+](=O)[O-])c2O1,-7%,-1%,2%,1.5µM*,?,-18
CN1CCN(C(=O)c2cnn(-c3cccc(Cl)c3)c2C2CCN(C(=O)OC(C)(C)C)CC2)CC1,.,.,-2%,.,.,0
SMILES,HCV inhibitor,SARS PLP yeast,Sm TGR inh,Pf growth 96h,Pf growth 48h,HCMV inh
Cc1ccc(C2=NN(CC(=O)NC(C)c3ccccc3)C(=O)CC2)cc1 (centres undefined),.,.,-1%,.,.,-2
CCc1ccc(NC(=O)CCc2ccc(CC)o2)cc1,-11%,-11%,0%,?,34%,13
C1=C(CCNc2ncnc3nc[nH]c23)CCCC1,10µM*,25%,-13%,?,?,1
CCN(C(=O)COC(=O)c1cc(C)oc1C)c1c(N)n(Cc2ccccc2)c(=O)[nH]c1=O,-6%,-2%,-19%,-12%,?,-14
CCOc1ccc(-n2c(C)c(C(=O)OC)c3cc(O)ccc32)cc1,-3%,-1%,-15%,?,?,-39
Cc1cccc(NC(=S)NC(=O)C2CC2)c1,.,25%,35µM*,?,-13%,.
COc1cccc(CNC(=O)CCNS(=O)(=O)c2ccc3c(c2)CCCC(=O)N3)c1,.,.,3%,.,.,5
CC(C)Cn1c(N)c(C(=O)COC(=O)c2cc3ccccc3cc2O)c(=O)n(C)c1=O,?,-1%,.,.,.,?
Cc1nc(N2CCN(C(=O)c3cccs3)CC2)c2c3c(sc2n1)CCCC3,11µM*,1%,8%,23%,?,-21
Cc1ccc(NC(=O)CC2SC3=NCCCN3C2=O)c(C)c1 (centres undefined),14%,-11%,2.8µM*,-8%,?,6
CN(C)c1ccc(NC(=O)CSCc2nc3c(nnn3Cc3ccc(F)cc3)c(=O)[nH]2)cc1,6%,5%,45µM*,8.3µM*,-23%,.
CN(C)C(=O)Nc1ccc(Cl)c(Cl)c1,.,.,.,?,?,4
CCN(CC)C(=O)c1sc(NC(=O)C(Sc2ccccc2)c2ccccc2)c(C(=O)OC(C)C)c1C (centres undefined),10µM*,-3%,-4%,0.41µM*,.,-3
COC(=O)c1ccc(OCC2c3cc(OC)c(OC)cc3CCN2C(=O)c2ccco2)cc1 (centres undefined),?,-19%,-10%,?,15µM*,91
CCN1CCN(CCCNC(=O)c2ccc3c(Cl)c4c(nc3c2)CCCC4)CC1,?,-4%,?,-13%,?,-83*
C=CCn1c(SCC(=O)N(C)C)nc2sc3c(c2c1=O)CCC3,15%,3%,1%,-14%,-7%,0
